From PubChem BioAssay (NCI)
About 83,000 compounds went through this panel and 20% of them were active in at least one assay; those are over-represented in the sample as a whole.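 Assay: single dose, 48 h. Readout: percent growth (0 = no net growth; negative = cell death). Active: <10.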 Activity calls are given as the source filed them.

Legend:
Assay in all cases: NCI-60 one-dose screen, 48 h (100 = growth as untreated, 0 = no growth, -100 = all killed)
Conditions in all cases: 10 µM unless noted
HCT-15 colon = system: HCT-15 colon
HT29 colon = system: HT29 colon
SNB-19 CNS = system: SNB-19 CNS
U251 CNS = system: U251 CNS
PC-3 prostate = system: PC-3 prostate
SK-MEL-5 melanoma = system: SK-MEL-5 melanoma
UACC-62 melanoma = system: UACC-62 melanoma
LOX IMVI melanoma = system: LOX IMVI melanoma
SK-MEL-28 melanoma = system: SK-MEL-28 melanoma
SK-MEL-2 melanoma = system: SK-MEL-2 melanoma
EKVX NSCLC = system: EKVX NSCLC
SN12C renal = system: SN12C renal
UO-31 renal = system: UO-31 renal
TK-10 renal = system: TK-10 renal
ACHN renal = system: ACHN renal
CAKI-1 renal = system: CAKI-1 renal
A498 renal = system: A498 renal
CCRF-CEM leukemia = system: CCRF-CEM leukemia
MOLT-4 leukemia = system: MOLT-4 leukemia
SNB-75 CNS = system: SNB-75 CNS

Measured: growth

CSC1=CC(=O)c2ccccc2C1=O
active: CCRF-CEM leukemia -16.7% | MOLT-4 leukemia -21.7%
inactive: HCT-15 colon 101% | HT29 colon 103% | SNB-19 CNS 94.2% | U251 CNS 92.2% | PC-3 prostate 67.3% | SK-MEL-5 melanoma 89.4% | UACC-62 melanoma 79.7% | LOX IMVI melanoma 68.5% | SK-MEL-28 melanoma 113% | SK-MEL-2 melanoma 96.1% | EKVX NSCLC 89.6% | SN12C renal 97% | UO-31 renal 28% | TK-10 renal 97.9% | ACHN renal 24% | CAKI-1 renal 33.6% | A498 renal 91.5%

CC(=O)c1cc(C)c(OC(=O)c2ccccc2)c(C)c1
inactive: HCT-15 colon 92.2% | SNB-75 CNS 82.6% | SNB-19 CNS 103% | PC-3 prostate 89.9% | SK-MEL-5 melanoma 88.9% | UACC-62 melanoma 90.7% | LOX IMVI melanoma 90.2% | SK-MEL-28 melanoma 117% | EKVX NSCLC 96.5% | SN12C renal 102% | UO-31 renal 84.3% | ACHN renal 103% | CAKI-1 renal 79.3% | A498 renal 105% | CCRF-CEM leukemia 85.4% | MOLT-4 leukemia 93.3%

CN1CCN(c2nc(-c3ccncc3)nc3sc4c(c23)CCCCCC4)CC1
inactive: HCT-15 colon 76.5% | HT29 colon 24.3% | SNB-75 CNS 14.5% | U251 CNS 63.5% | PC-3 prostate 61.9% | UACC-62 melanoma 86.6% | LOX IMVI melanoma 64.9% | SK-MEL-28 melanoma 83.5% | SN12C renal 67.8% | UO-31 renal 33.7% | ACHN renal 68.3% | CAKI-1 renal 46.7% | A498 renal 31.7% | CCRF-CEM leukemia 79.5% | MOLT-4 leukemia 50.9%

COc1ccc(-c2c(-c3cc4c(c(OC)c3OC)OCO4)noc2N)cc1
inactive: HCT-15 colon 27% | SNB-75 CNS 22.8% | SNB-19 CNS 40.6% | U251 CNS 32.4% | PC-3 prostate 12.2% | SK-MEL-5 melanoma 16.5% | UACC-62 melanoma 37.5% | LOX IMVI melanoma 43.7% | SK-MEL-28 melanoma 49.7% | EKVX NSCLC 40.5% | SN12C renal 44.4% | UO-31 renal 57.4% | TK-10 renal 66.3% | CAKI-1 renal 37.6% | A498 renal 35.8% | CCRF-CEM leukemia 11.7% | MOLT-4 leukemia 36.6%

N#Cc1ccc(C(F)(F)F)nc1N1CCC(C(=O)Nc2ccc(Cl)cc2)CC1
inactive: HCT-15 colon 43.9% | HT29 colon 51.5% | SNB-75 CNS 105% | U251 CNS 65.3% | PC-3 prostate 51% | UACC-62 melanoma 84.8% | LOX IMVI melanoma 43.7% | SK-MEL-28 melanoma 87.2% | SN12C renal 80.3% | UO-31 renal 74% | ACHN renal 68.7% | CAKI-1 renal 73.1% | A498 renal 64.2% | CCRF-CEM leukemia 82.5% | MOLT-4 leukemia 41%

Cc1ccc(-c2nnc(COc3ccc(-c4nnc(N)s4)cc3)o2)cc1
inactive: HCT-15 colon 81.3% | HT29 colon 81.5% | SNB-75 CNS 94.2% | SNB-19 CNS 86% | PC-3 prostate 83.9% | UACC-62 melanoma 83.2% | LOX IMVI melanoma 26% | SK-MEL-28 melanoma 98.3% | SK-MEL-2 melanoma 104% | SN12C renal 82.2% | UO-31 renal 91.7% | TK-10 renal 106% | ACHN renal 107% | CAKI-1 renal 94.8% | A498 renal 103% | CCRF-CEM leukemia 47.7%

COC(=O)C1C2CC3c4[nH]c5cc(OC)ccc5c4CCN3CC2CC(OC2CCCCO2)C1OC (stereo unspecified)
inactive: HCT-15 colon 99.8% | HT29 colon 94.4% | SNB-75 CNS 84.4% | U251 CNS 97% | PC-3 prostate 87.1% | UACC-62 melanoma 99.3% | LOX IMVI melanoma 95.4% | SK-MEL-28 melanoma 101% | SK-MEL-2 melanoma 106% | EKVX NSCLC 101% | SN12C renal 108% | TK-10 renal 104% | ACHN renal 99.6% | CAKI-1 renal 83.2% | A498 renal 82.8% | CCRF-CEM leukemia 89.2% | MOLT-4 leukemia 99.2%

CC(=O)Nc1ccccc1-c1n[nH]c(=O)[nH]c1=O
inactive: HCT-15 colon 102% | HT29 colon 90.7% | SNB-75 CNS 90.3% | U251 CNS 101% | PC-3 prostate 99.4% | UACC-62 melanoma 103% | LOX IMVI melanoma 97.8% | SK-MEL-28 melanoma 104% | SN12C renal 104% | UO-31 renal 79.1% | ACHN renal 95.3% | CAKI-1 renal 83% | A498 renal 87.8% | CCRF-CEM leukemia 105% | MOLT-4 leukemia 109%

CC(C)(C)[Si](C)(C)OC1[C@@H](O[Si](C)(C)C(C)(C)C)[C@@H](CNC(=O)NC(=O)C(F)(F)F)O[C@H]1n1cnc2c(NC(=O)Nc3ccccc3)ncnc21 (stereo partly specified)
inactive: HCT-15 colon 69.7% | HT29 colon 21.3% | SNB-75 CNS 72.8% | U251 CNS 78.6% | UACC-62 melanoma 84.3% | LOX IMVI melanoma 56.2% | SK-MEL-28 melanoma 97.9% | SN12C renal 81.1% | ACHN renal 76.2% | CAKI-1 renal 16.6% | A498 renal 96.9%
active: PC-3 prostate -35.5% | UO-31 renal -24.2% | MOLT-4 leukemia -41.7%

Nc1ccccc1-c1n[nH]c(=O)[nH]c1=O
inactive: HCT-15 colon 104% | HT29 colon 106% | SNB-75 CNS 89.5% | U251 CNS 94.2% | PC-3 prostate 96.9% | UACC-62 melanoma 89% | LOX IMVI melanoma 97.8% | SK-MEL-28 melanoma 103% | SN12C renal 97.7% | UO-31 renal 86.8% | ACHN renal 104% | CAKI-1 renal 87.5% | A498 renal 107% | MOLT-4 leukemia 106%

Clc1ccc2c(N3CCN(c4ccnc(NC5CCCCC5)n4)CC3)ccnc2c1
active: HCT-15 colon 2.81% | HT29 colon 3.22% | A498 renal -40.7% | CCRF-CEM leukemia 8.39% | MOLT-4 leukemia -3.75%
inactive: SNB-75 CNS 65.6% | U251 CNS 40.4% | PC-3 prostate 36.7% | SK-MEL-28 melanoma 36.8% | SK-MEL-2 melanoma 72.9% | UO-31 renal 22.4% | TK-10 renal 61.1% | ACHN renal 45.5% | CAKI-1 renal 57.8%

CN(C)C(=S)SCN1C(=O)c2ccc([N+](=O)[O-])cc2S1(=O)=O
inactive: HCT-15 colon 95.2% | SNB-75 CNS 99.9% | SNB-19 CNS 94.3% | U251 CNS 93.5% | SK-MEL-5 melanoma 101% | UACC-62 melanoma 92.2% | LOX IMVI melanoma 92.9% | SK-MEL-28 melanoma 109% | SK-MEL-2 melanoma 112% | EKVX NSCLC 93.7% | SN12C renal 93.1% | UO-31 renal 83.1% | TK-10 renal 108% | CAKI-1 renal 96% | A498 renal 92.6% | CCRF-CEM leukemia 50.6% | MOLT-4 leukemia 91.6%

O=c1[nH]c(-c2ccncc2)nc2sc3c(c12)CCCCCC3
inactive: HCT-15 colon 76.1% | HT29 colon 99% | SNB-75 CNS 33.8% | U251 CNS 71.7% | PC-3 prostate 90.1% | UACC-62 melanoma 88% | LOX IMVI melanoma 83.2% | SK-MEL-28 melanoma 101% | SN12C renal 77.9% | UO-31 renal 70.5% | ACHN renal 49.9% | CAKI-1 renal 67.8% | A498 renal 70.1% | CCRF-CEM leukemia 98.1% | MOLT-4 leukemia 92.1%

O=C(O)c1ccccc1Oc1cc(-c2ccco2)nc(OCCBr)n1
inactive: HCT-15 colon 104% | SNB-75 CNS 99.7% | SNB-19 CNS 98.6% | U251 CNS 98.3% | SK-MEL-5 melanoma 110% | UACC-62 melanoma 94.9% | LOX IMVI melanoma 107% | SK-MEL-28 melanoma 119% | SK-MEL-2 melanoma 111% | EKVX NSCLC 94.5% | SN12C renal 94.7% | UO-31 renal 86.6% | TK-10 renal 103% | CAKI-1 renal 90.7% | A498 renal 99.3% | CCRF-CEM leukemia 87.1% | MOLT-4 leukemia 98.5%

O=C1NC(=O)C(CSc2ccccc2)(c2ccccc2)N1 (stereo unspecified)
inactive: HCT-15 colon 119% | SNB-75 CNS 83.9% | SNB-19 CNS 113% | U251 CNS 96.7% | PC-3 prostate 88.9% | SK-MEL-5 melanoma 92.6% | UACC-62 melanoma 101% | LOX IMVI melanoma 89.6% | SK-MEL-28 melanoma 112% | EKVX NSCLC 110% | SN12C renal 103% | UO-31 renal 88.9% | ACHN renal 101% | CAKI-1 renal 87.7% | A498 renal 122% | CCRF-CEM leukemia 97.1%

COc1ccc(-n2c(SCc3cc(OC)c(OC)c(OC)c3)nc3ccc(C)cc3c2=O)c(OC)c1
inactive: HCT-15 colon 23.7% | HT29 colon 11.3% | SNB-75 CNS 29.6% | U251 CNS 24.9% | SK-MEL-5 melanoma 17.6% | UACC-62 melanoma 24.3% | LOX IMVI melanoma 31.6% | SK-MEL-28 melanoma 40.8% | SN12C renal 45.2% | UO-31 renal 18.2% | ACHN renal 44.9% | CAKI-1 renal 13.4% | MOLT-4 leukemia 11.3%
active: PC-3 prostate 8.75% | A498 renal -16.4% | CCRF-CEM leukemia 0%

c1ccc(-c2nc(N3CCOCC3)c3c4c(sc3n2)CCCCCC4)nc1
inactive: HCT-15 colon 46.9% | HT29 colon 65.9% | SNB-75 CNS 29.4% | U251 CNS 50.3% | PC-3 prostate 32.2% | UACC-62 melanoma 51.7% | LOX IMVI melanoma 69.6% | SK-MEL-28 melanoma 75.5% | SN12C renal 65.2% | UO-31 renal 25.9% | ACHN renal 63.4% | CAKI-1 renal 35.3% | MOLT-4 leukemia 52.7%
active: A498 renal -6.33%

COc1cc2nc(SCc3cc(OC)c(OC)c(OC)c3)n(-c3ccccc3OC)c(=O)c2cc1OC
inactive: HCT-15 colon 75.4% | HT29 colon 66.6% | SNB-75 CNS 62.8% | U251 CNS 86.8% | PC-3 prostate 61.1% | UACC-62 melanoma 72.5% | LOX IMVI melanoma 77.3% | SK-MEL-28 melanoma 78.9% | SN12C renal 98% | UO-31 renal 36.3% | ACHN renal 88.5% | CAKI-1 renal 42.9% | A498 renal 25.5% | MOLT-4 leukemia 46.8%
